Laboratory results as given in PubChem BioAssay (NCATS).
Where “and” joins values, the source holds several entries; their conditions need not be identical. Identical values can stand only once. Inconclusive results are not listed. Where a call stands in place of a potency, no number is given. Calls of active or inactive are those of the source. Calls follow the shape of the dose curve; as a rule, active = well fitted cell-killing curve with a large enough effect; inconclusive = small, poorly fitted or top-dose-only effect; inactive = no such curve, though single readings can be large or run the other way.

Assay: qHTS of pediatric cancer cell lines to identify multiple opportunities for drug repurposing: Primary screen for OHS-50 cells (AID 1347103); also: nearly all actives have a fitted effect of over 40% in size
Conditions: OHS-50 osteosarcoma viability, CellTiter-Glo luminescence, 48 h; series mostly up to 57.3 µM
Excerpt: Drug repurposing or repositioning has been offered as a strategy for drug development in oncology programs. This approach has special potential for childhood cancers and other rare or orphan diseases, where the expected return on new drug development has been a disincentive to pharmaceuticals.
In this project we exploit the poly-pharmacology of drugs to discover new indications via phenotypic screening of a panel of 19 well-characterized cell lines derived from solid tumors seen in children and adolescents. The goal is to identify approved drugs with previously unrecognized anticancer properties that has the potential to reveal new mechanisms and biological processes involved in carcinogenesis or drug resistance. We employed a titration-based paradigm (quantitative high-throughput screening or qHTS), where all compounds were tested at multiple concentrations for their effect on cell viability. Concentration-response curves (CRCs) were derived directly from the primary screen, and both potency and efficacy values were used to identify compounds with robust bioactivity profiles. We screened the NIH Chemical Genomics Center (NCGC) Pharmaceutical Collection (NPC) and Mechanism Interrogation Plate (MIPE) small molecule collections of approved and investigational compounds against these cell lines; and measured metabolically active cells after 48 hours of compound treatment as a proxy for cell viability.
Assay Submitter: Nathalia J. Martinez, National Center for Advancing Translational Sciences, National Institutes of Health, Rockville, MD, USA; email: natalia.martinez@nih.gov
[1] Shen, M et al. Quantitative high-throughput phenotypic screening of pediatric cancer cell lines identifies multiple opportunities for drug repurposing. Oncotarget 2017 Dec 19;9(4):4758-4772. PMID 29435139.
The cells were obtained from University of North Carolina (UNC), Pediatric Preclinical Testing Program (PPT), and Coriell Institute (CI).
qHTS cell viability assay:
Cells were assayed in growth media at a density of 500-1,000 cells/well. Five microliters of cells were dispensed into 1,536-well, white, solid-bottom, TC-treated plates (Greiner Bio One) using a multidrop dispenser and incubated at 37 degrees C, 5% CO2, under a humidified atmosphere for 5 hours. Twenty-three nanoliters of compounds and controls (neutral control DMSO or positive control bortezomib at final concentration of 2.3 µM) were subsequently transferred by Kalypsys pintool. For primary screens, the MIPE collection was tested at 11-point dilutions (final concentrations range from 0.78 nM to 46 µM) and the NPC collection at 8-point dilutions (final concentrations range from 0.59 nM to 46 µM). Compounds tested in follow-up screens were assayed at 11-point dilutions. Cells were incubated for 48 hours, followed by addition of 3 µL of CellTiter-Glo (Promega). After a 15 min incubation at room temperature, samples were analyzed for luminescence intensity using a ViewLux High-throughput CCD imager equipped with clear filters.
Potency is read from the fitted curve at half-maximal effect.

| Compound | Potency |
| --- | --- |
| O=P1(NCCCl)OCCCN1CCCl (stereo not given) | inactive |
| CN1C(=S)CN=C(c2ccccc2)c2cc(Cl)ccc21 | inactive |
| Cn1c(CCCC(=O)O)nc2cc(N(CCCl)CCCl)ccc21 | 24.6 µM (active) and 24.3 µM (active) |
| Oc1ccccc1-c1ccccc1 | inactive |
| Cc1sc2c(c1C)C(c1ccc(Cl)cc1)=N[C@@H](CC(=O)OC(C)(C)C)c1nnc(C)n1-2 | 0.344 µM (active) |
| NP(N)(=O)NC(=O)c1ccc(F)cc1 | inactive |
| N[C@@H](Cc1ccc(N(CCCl)CCCl)cc1)C(=O)O | 9.78 µM (active) and 3.85 µM (active) |
| CNC(=O)N1N=C(c2ccc(N)cc2)c2cc3c(cc2CC1C)OCO3 (stereo not given) | 3.85 µM (active) |
| COc1ccccc1N1CCNCC1 | inactive |
| CC(=O)Nc1cc([As](=O)(O)O)ccc1O | inactive |
| Nc1ccncc1 | inactive |
| CCCC1CCCCN1 (stereo not given) | inactive |
| C[C@@H]1[C@@H](CC(C[C@H]2O[C@@H]3O[C@]4(C)CC[C@@H]5[C@H](C)CC[C@@H]([C@H]2C)[C@@]35OO4)C[S+](=O)([O-])c2ccc(COC(=O)N(C)C)cc2)O[C@@H]2O[C@]3(C)CC[C@H]4[C@H](C)CC[C@@H]1[C@@]24OO3 (stereo not given in full) | 0.306 µM (active) |
| O=C1CC[C@@]2(O)[C@H]3Cc4ccc(O)c5c4[C@@]2(CCN3CC2CC2)[C@H]1O5 | inactive |
| Cc1ncc(CNC(=O)N(CCCl)N=O)c(N)n1 | inactive |
| CC[C@@H](CO)NC(=O)[C@@H]1C=C2c3cccc4c3c(cn4C)C[C@H]2N(C)C1 | inactive |
| CC[N+](CC)(CC)CC | inactive |
| COC[C@@H](NC(C)=O)C(=O)NCc1ccccc1 | inactive |
| NCC(O)c1ccc(O)cc1 (stereo not given) | inactive |
| COc1ccc2c(c1OC)CN1CCc3cc4c(cc3C1C2)OCO4 (stereo not given) | 17.4 µM (active) |

| Compound | Potency |
| --- | --- |
| Clc1ccc(CCC(Cn2ccnc2)Sc2c(Cl)cccc2Cl)cc1 (stereo not given) | 27.6 µM (active) |
| CCC(C(N)=O)N1CCCC1=O (stereo not given) | inactive |
| CC1NCCOC1c1ccccc1 (stereo not given) | inactive |
| COC[C@H]1OC(=O)c2coc3c2[C@@]1(C)C1=C(C3=O)C2CCC(=O)[C@@]2(C)C[C@H]1OC(C)=O (stereo not given in full) | 4.32 µM (active) |
| CN(C)CCc1ccc(O)cc1 | inactive |
| CCOP(=S)(OCC)Oc1cc(C)nc(C(C)C)n1 | inactive |
| O=c1oc2ccccc2c(O)c1C(CC(O)c1ccc(-c2ccc(Br)cc2)cc1)c1ccccc1 (stereo not given) | inactive |
| CC1=C2C[C@@H]3[C@@H](CC=C4C[C@@H](O)CC[C@@]43C)[C@@H]2CC[C@]12O[C@H]1C[C@H](C)CN[C@H]1[C@H]2C | 30.6 µM (active) |
| O=c1[nH]c2ccccc2n1C1CCN(CCCC(c2ccc(F)cc2)c2ccc(F)cc2)CC1 | 17.4 µM (active) |
| CCCC(C)(COC(N)=O)COC(=O)NC(C)C (stereo not given) | inactive |
| Fc1ccc(C(OCCN2CCN(CCCc3ccccc3)CC2)c2ccc(F)cc2)cc1 | 10.9 µM (active) and 15.5 µM (active) |
| CN(C)[C@@H]1C(=O)C(C(N)=O)=C(O)[C@@]2(O)C(=O)C3=C(O)c4c(O)cccc4[C@@](C)(O)[C@H]3C[C@@H]12 | inactive |
| OCCOc1ccccc1 | inactive |
| CN1CCN(C(=O)O[C@H]2c3nccnc3C(=O)N2c2ccc(Cl)cn2)CC1 | inactive |
| CCC(=O)C(CC(C)N(C)C)(c1ccccc1)c1ccccc1 (stereo not given) | 22.5 µM (active) |
| CCCN1CCC[C@@H]2Cc3nc(N)ncc3C[C@H]21 | inactive |
| CCCN1CCC[C@@H]2Cc3[nH]ncc3C[C@H]21 | inactive |
| Cc1ccc2c(c1)C1CN(C)CCC1N2 (stereo not given) | inactive |
| CC[C@@H](CO)NC(=O)[C@@H]1C=C2c3cccc4[nH]cc(c34)C[C@H]2N(C)C1 | inactive |
| Oc1cc(Cl)ccc1Oc1ccc(Cl)cc1Cl | 28.9 µM (active) |
